Compound activity deposited in PubChem by National Center for Advancing Translational Sciences (NCATS).
This is a sample that favours compounds with a hit; in the whole collection about 7.6% have one here.
Giardia kill: kills Giardia lamblia; Giardia lamblia trophozoite viability; 340,000 compounds, 0.15% hits; activity change, % at 7.66 µM, hits read low; in the data active means activity change below about -80%; inconclusive means between about -30% and that limit;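 further: parasites exposed to compound for two days anaerobically before the ATP read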
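Giardia lamblia trophozoites (100 cells/well) were incubated with compounds for 48 h at 37 deg C under anaerobic conditions. Viability was read as ATP content by one-step luminescence after 15-30 min at room temperature.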
VP16 counter: counter-screen for ROR gamma inhibitors: Gal4-VP16 reporter. Potency, µM (titrated, usually from 53.6 µM), hits mostly inhibitors. AID 2546. 310,000 compounds, 3.5% hits. Drosophila S2 Gal4-VP16 UAS-luciferase, luminescence, 20 h;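 further: Gal4-VP16 expression switched on by copper sulfate through the metallothionein promoter; nearly all actives have a fitted effect of over 50% in size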
p53 reactivation: re-activators of mutant p53; H1299 p53-A138V BP100-luciferase reporter, luminescence, 24 h; Potency, µM (series often up to 92.2 µM), usual class: activators; 320,000 compounds, 0.063% hits; AID 504706; further: nearly all actives have a fitted effect of over 45% in size
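H1299 (p53-null), stable ts p53-A138V + BP100-Luc; 1000 cells/well, Opti-MEM/10% FBS; cpd 4 pt, 1:5; 24 h, 37 deg C, 5% CO2; detection reagent 10 min RT; luminescence.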
BRCA1 expr up: activators of BRCA1 expression | Potency, µM (highest dose often 46.1 µM), most hits filed as activators | MCF7-BRCA1-FFLuc reporter, luminescence, 48 h; response scale: scaled: vehicle 0%, 10 µM genistein 100% | 380,000 compounds, 1.1% hits; further: nearly all actives have a fitted effect of over 80% in size
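MCF7 cells carrying a BRCA1-firefly luciferase reporter (2000 cells/well, phenol-red free MEM) were attached for 2 h at 37 °C, then given compounds for 48 h. Luminescence was read 15 min after luciferase reagent; activity normalized to genistein (10 microM) and DMSO.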
ELG1 repair inh: ELG1-dependent DNA repair inhibition. HEK293T ELG1-luciferase reporter, luminescence, 16 h; DNA damage induced by 5-fluorouridine. 330,000 compounds, 2.3% hits. Potency, µM (highest dose often 46.1 µM), actives largely listed as inhibitors. AID 504467; further: nearly all actives have a fitted effect of over 55% in size
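Quantitative HTS, concentration-response format. 2,000 cells/well co-treated with 5-fluorouridine and compound, 16 hr in 5% CO2 at 37 °C; ONE-Glo luminescence read after 30 min.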
RORgamma inh: ROR gamma (mouse) transcription inhibition; P51450; Potency, µM (series often up to 53.6 µM), hits mostly inhibitors; Drosophila S2 Gal4-RORgamma UAS-luciferase reporter, 20 h; 310,000 compounds, 5.4% hits; further: nearly all actives have a fitted effect of over 60% in size
Target sequence (P51450 whole entry, looked up, the tested form may be a part): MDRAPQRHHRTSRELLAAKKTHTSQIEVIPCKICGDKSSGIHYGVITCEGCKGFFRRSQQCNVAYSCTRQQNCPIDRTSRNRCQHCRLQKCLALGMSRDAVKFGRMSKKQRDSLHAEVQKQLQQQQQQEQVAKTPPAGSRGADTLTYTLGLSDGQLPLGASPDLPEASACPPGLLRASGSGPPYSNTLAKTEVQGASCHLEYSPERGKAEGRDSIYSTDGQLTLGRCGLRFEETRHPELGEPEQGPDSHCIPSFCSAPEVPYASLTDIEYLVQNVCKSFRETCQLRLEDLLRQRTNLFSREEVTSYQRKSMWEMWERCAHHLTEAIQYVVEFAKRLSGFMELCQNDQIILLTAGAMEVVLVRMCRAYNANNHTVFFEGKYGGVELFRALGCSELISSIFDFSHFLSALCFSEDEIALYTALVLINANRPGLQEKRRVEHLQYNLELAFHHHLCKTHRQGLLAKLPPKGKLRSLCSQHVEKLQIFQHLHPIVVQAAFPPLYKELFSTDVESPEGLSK
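Drosophila Schneider cells stably carrying a metallothionein-driven Gal4 DBD–ROR gamma fusion and a UAS-Photinus luciferase reporter were exposed to compound for 1 hr, then induced with copper sulfate (700 uM final) for 20 hr at ambient temperature before luminescence reading.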
Numbers stand for hits; - = inactive; ? = inconclusive; . = no result shown; [ ] = dose if it differs, or a comment. Unless noted, the call rests on the fitted dose curve; in most records, active means well fitted curve in the direction sought with a large enough effect; inconclusive means small, poorly fitted or top-dose-only effect, or another doubt; inactive means no such curve, though single readings can be large; an effect the other way counts as inactive or inconclusive.

SMILES	Giardia kill	VP16 counter	p53 reactivation	BRCA1 expr up	ELG1 repair inh	RORgamma inh
CC(C)Cn1c2ccccc2c2cc(C(=O)O)ccc21	-	-	-	-	-	-
CSc1ccccc1NC(=O)COc1ccc(Cl)cc1C	-	-	?	-	?	-
O=C(Cc1cccs1)Nc1nnc(SCc2ccc(C(F)(F)F)cc2)s1	-	-	-	-	-	10µM
O=C(NC(=S)Nc1ccc(N2CCCCC2)c(Cl)c1)c1ccc2c(c1)OCCO2	-	6.31µM	-	-	-	3.16µM
O=C(Cc1cccs1)NCc1ccccc1Br	-	-	-	2.2µM	?	-
O=C(Nc1cccc(C(F)(F)F)c1)Oc1ccc(Cl)c2cccnc12	-	1µM	-	-	?	0.5µM
O=C(c1ccc2c(=O)n(Cc3ccccc3)c(=S)[nH]c2c1)N1CCCC1	-	?	-	-	-	11µM
C/C(=N\NC(=O)c1ccccc1)c1ccc(N2CCCCC2)cc1	-	-	-	11µM	?	-
CCOc1ccc(/C=N/Nc2cc(N3CCOCC3)nc(C)n2)c(O)c1	-	11µM	-	-	-	7.1µM
CN1CCC2(CC1)N=C(c1ccc(F)cc1)C(=S)N2C(=O)c1ccccc1	-	?	-	-	-	?
COc1ccc(C(=O)c2ccc(OC)c(N)c2)cc1N	-	-	?	-[1.84 µM]	?	1.4µM
NC(=O)c1ccsc1NC(=O)c1ccc(S(=O)(=O)N2CCCC2)cc1	-	?	-	13µM	-	-
Cc1ccc(C(=O)N/C(=C\c2cn(S(=O)(=O)N(C)C)c3ccccc23)C(=O)NCCCn2ccnc2)cc1	?	-	-	-	-	-
Cc1ccc(NC(=O)Nc2cc(Cl)ccc2C2COC(=O)C2=N)cc1 (centres undefined)	-	-	-	-	-	-
CCOc1cc(CNc2ccc(N(C)C)cc2)cc(Br)c1OCC(=O)NC(C)(C)C	-	-	-	-	?	10µM
Cc1ccc(O)c(-c2cc(-c3ccccc3F)[nH]n2)c1	-	?	?	-	?	?
COc1cccc(/C=N/NC(=O)c2c(C)nc3ccc(Cl)cn23)c1O	-	4µM	?	-	?	3.2µM
S=C(NC1CCCCC1)N(CCc1nc2ccccc2[nH]1)C1CCCC1	-	?	-	-	23µM	-
CCCCNc1nc(C)nc2c1nc(-c1ccccc1)n2C1CCN(Cc2ccccc2)C1 (centres undefined)	.	-	.	.	.	11.2µM
CCN(C(=O)COc1cc(=O)n(CC)c2ccccc12)c1cccc(Cl)c1	-	-	-	-	-	-
O=C(COC(=O)Cc1ccc(Cl)cc1)NCc1ccc(F)cc1	-	.	-	-	?	.
O=C(Nc1ccc2nc(-c3ccco3)c(-c3ccco3)nc2c1)NC1CC1	-	-	-	-	?	-
Cc1ccc2nc(NCCc3ccccc3)c3nncn3c2c1	-	-	-	-	?	-
O=C(c1ccco1)N1CCN(c2ccc(Cl)c(Cl)c2)CC1	-	.	.	12.6µM	.	.
Cc1ccc(Cl)cc1NC1=NC(=S)N(C(C)C)C12CCCCC2	-	3.5µM	-	-	-	2.8µM
SMILES	Giardia kill	VP16 counter	p53 reactivation	BRCA1 expr up	ELG1 repair inh	RORgamma inh
Cc1cccc(/C=C\c2ccccc2)n1	.	-	.	.	.	?
O=C(Nc1sc2c(c1-c1nc3ccccc3[nH]1)CCCC2)C1CCCC1	-	-	?	-	?	10µM
O=[N+]([O-])c1ccc(-n2nnnc2-c2ccccc2)c([N+](=O)[O-])c1	-	5.62µM	-	-	?	3.98µM
Cc1ccc(S(=O)(=O)NCCCn2ccnc2)cc1	-	?	-	-	-	-
COc1cccc(N2CCN(C(=O)CCCCCNc3nc(=S)[nH]c4ccccc34)CC2)c1	-	?	-	-	18µM	8.9µM
CCc1nc2n[nH]c(N)c2c2c1CCCC2	-	-	-	-	-	-
C=CCn1c(CSc2nc3ccccc3s2)n[nH]c1=S	-	-	-	-	-	-
NC(=S)COc1ccccc1	-	-	-	-	-	22µM
